PostGolgi ctrl: growth inhibition of yeast control strain, primary screen, counter-screen for post-Golgi transport modulator project; efflux-deficient yeast background strain, growth absorbance A615, 16 h; inhibition, % at 10 µM; actives 5% (n = 98,000); AID 738, 2007
CYP2C9 act: human CYP2C9 activators, primary screen, biochemical, luminescence; recombinant CYP2C9, luciferin-H conversion; active compounds read high; factor 1 = untreated enzyme, 0 = blocked; activation factor at 5 µM; actives 1.4% (n = 96,000); AID 1024, 2008;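 active = activation factor of 2 or more for CYP2C9 at a 5 µM dose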
PostGolgi yeast: phenotypic screen on post-Golgi transport, primary screen | post-Golgi transport phenotypic cell assay | inhibition, % at 10 µM | actives 0.9% (n = 98,000);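 note: yeast cells grown in 1536-well plates; yeast grown about 18 h at 30C before absorbance read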
CYP2C9 inhib: blockers of cytochrome P450 2C9 activity – biochemical, luminescence, ADME assay, primary screen. CYP2C9 Supersomes, luciferin-H conversion. inhibition, % at 5 µM. actives 20% (n = 96,000). AID 777, 2007;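 active = blocking of liver enzyme CYP2C9 beyond about 50% at 5 µM, limit read from the data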
CYP2C19 inhib: blockers of cytochrome P450 2C19 activity – biochemical, luminescence, ADME assay, primary screen; AID 778, 2007; inhibition, % at 5 µM; P33261; CYP2C19 Supersomes, luciferin-H EGE luminescence, 30 min; actives 21% (n = 96,000);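 active = CYP2C19 inhibition above a set limit at 5 µM in the primary screen, cut at about 50% in these data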
Target sequence (P33261 whole entry, looked up): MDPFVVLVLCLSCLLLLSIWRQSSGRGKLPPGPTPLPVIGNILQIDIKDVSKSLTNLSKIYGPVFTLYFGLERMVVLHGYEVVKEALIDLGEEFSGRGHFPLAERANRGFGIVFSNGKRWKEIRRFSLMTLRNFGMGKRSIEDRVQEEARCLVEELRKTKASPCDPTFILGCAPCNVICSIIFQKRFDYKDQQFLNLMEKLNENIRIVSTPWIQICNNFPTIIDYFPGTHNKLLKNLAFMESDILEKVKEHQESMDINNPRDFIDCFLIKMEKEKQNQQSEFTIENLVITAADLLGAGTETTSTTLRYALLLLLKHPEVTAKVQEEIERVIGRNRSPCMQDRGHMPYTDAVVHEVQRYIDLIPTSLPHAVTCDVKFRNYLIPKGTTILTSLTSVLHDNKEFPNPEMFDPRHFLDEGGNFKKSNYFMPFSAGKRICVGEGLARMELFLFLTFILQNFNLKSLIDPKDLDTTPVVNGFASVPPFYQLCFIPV
CYP2C19 activ: human CYP2C19 activators, primary screen, biochemical, luminescence. recombinant CYP2C19, luciferin-H EGE luminescence; active compounds read high; 0 = fully inhibited enzyme, 1 = untreated enzyme. activation factor at 5 µM. 96,000 tested, under 10 active;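 active = activation factor of at least 2 at 5 µM in the primary screen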
Large screens that a line does not name were inactive. Sampled rows, rich in hits. Any-hit rate of the full collection: about 32%. Cut-off read from the data, not from the text of the source, unless noted: active = inhibition above about 30%; inactive = the rest.

OC(COCc1ccc(Cl)cc1)CN1CC=C(c2ccccc2)CC1 (configuration not stated)	PostGolgi yeast 63.3
CC(C(=O)Nc1ccc(Br)cc1C(=O)c1ccccc1)N1CCOCC1 (configuration not stated)	CYP2C9 inhib 54.8, CYP2C19 inhib 60.6
CC(=NCCN1CCCCC1)c1c(O)n(-c2ccc(Cl)cc2)c(=O)[nH]c1=O	none
COc1cc2[nH]c(=O)n(-c3ccccc3)c(=O)c2cc1OC	PostGolgi yeast 31
O=C(CNS(=O)(=O)c1ccc(Br)s1)N1CCC2(CC1)OCCO2	CYP2C19 inhib 58
Cc1cccc(CSc2nc3c(cc2C#N)CN(C)CC3)c1	CYP2C19 inhib 70
CCCCCCn1c(N)c(C(=O)NCCN2CCOCC2)c2nc3ccccc3nc21	CYP2C19 inhib 54
COCCOC(=O)C1=C(N)Oc2c(c(=O)oc3ccccc23)[C@@]12C(=O)Nc1ccccc12	CYP2C9 inhib 81
CCOc1ccc(C2C(C#N)=C(N)Oc3c2c(=O)oc2ccccc32)cc1 (configuration not stated)	CYP2C9 inhib 83.3
CCOc1ccc(-n2c(O)c(C=NCCN3CCNCC3)c(=O)[nH]c2=O)cc1	none
CCCCCCCSc1cc(OC)c(CCNC)cc1OC	PostGolgi ctrl 49.4, CYP2C19 inhib 80.6
CCCCn1c(O)c(C(CC)=NCc2cccnc2)c(=O)[nH]c1=O	CYP2C9 inhib 60.1, CYP2C19 inhib 91.2
CCOc1ccc(CC2C(=O)NC(=O)N(c3ccc(CC)cc3)C2=O)cc1 (configuration not stated)	CYP2C9 inhib 67
Nc1ccc(N2CCN(Cc3ccccc3Cl)CC2)c(Cl)c1	CYP2C9 inhib 86, CYP2C19 inhib 97
COc1ccc(CN2CCN(Cc3ccccc3)CC2)c(OC)c1	none (no result: PostGolgi ctrl, PostGolgi yeast)
O=C1NC(=O)C2(C(=O)N1)C(c1ccc(F)cc1)NC(=S)NC2c1ccc(F)cc1 (configuration not stated)	none
Cc1sc2ncn(CC(=O)N3CCC4(CC3)OCCO4)c(=O)c2c1C	none
CC12CN3CC(C)(CN(C1)C31CCSCC1)C2=O	none
Cc1c(C(=O)N2CCC3(CC2)OCCO3)sc2ncnc(N(C)c3ccccc3)c12	CYP2C9 inhib 73
CC[N+](CC)(CC)CCCOC(=O)C(O)(c1ccccc1)C1CCCCC1 (configuration not stated)	none
COc1ccc(Cn2c(N)c(C(=O)NCc3ccco3)c3nc4ccccc4nc32)cc1	CYP2C9 inhib 84, CYP2C19 inhib 59
O=C(Nc1ccc2c(c1)OCO2)c1cn(Cc2ccc(F)cc2)nn1	none
Nc1cccc(N=Cc2c(O)n(Cc3ccc(F)cc3)c(=O)[nH]c2=O)c1	none (no result: CYP2C9 act, CYP2C9 inhib, CYP2C19 inhib, CYP2C19 activ)
CC(C)C1(C)N=C(c2nc3ccccc3cc2C(=O)O)NC1=O (configuration not stated)	none
COC(=O)C(O)(c1cn(C)c2ccccc12)C(F)(F)F (configuration not stated)	CYP2C9 act 2.8
O=C(CCN1CCOCC1)NCC(=O)Nc1ccc(Br)cc1C(=O)c1ccccc1	none
CCOC(=O)C1=C(N)OC(C)=C(C(=O)OCCOC)C12C(=O)Nc1ccccc12 (configuration not stated)	none
COP(=O)(OC)C1(Nc2ccc(C)cc2)CCCCC1	CYP2C19 inhib 83.0
COc1ccc2c(c1)c(C(=O)CN1CCC3(CC1)OCCO3)c(C)n2Cc1ccccc1	none
COc1cccc(N2CCN(Cc3cccc(Cl)c3)CC2)c1	CYP2C9 inhib 79.3, CYP2C19 inhib 94.8
CC(C)CC1C(C#N)=C(N)Oc2c1c(=O)oc1ccccc21 (configuration not stated)	PostGolgi ctrl 40.8, CYP2C9 inhib 76.8
CN(C)CCN=Cc1c(O)n(-c2cccc3ccccc23)c(=O)[nH]c1=O	none
CN(C(=O)c1ccco1)C1(c2ccccc2Cl)CCCCC1=O (configuration not stated)	none
OC(c1ccc(F)cc1)(c1ccc(F)cc1)[C@@H]1CCCN1	none
COc1ccccc1CN1CCCCC1c1cccnc1 (configuration not stated)	CYP2C19 inhib 50
CC(Cc1ccccc1)[n+]1cc(/N=C(\[O-])Nc2ccccc2)on1 (configuration not stated)	CYP2C9 inhib 72
O=C(C1CCN(S(=O)(=O)N2CCOCC2)CC1)N1CCC2(CC1)OCCO2	none
CC(NCc1ccccc1Cl)C(O)c1ccccc1 (configuration not stated)	CYP2C19 inhib 96.3
CCCCc1nc2ccccc2c(=O)n1-c1ccccc1O	CYP2C19 inhib 54
O=C(Nc1ccc(F)cc1F)c1cccnc1Oc1cccc(C(F)(F)F)c1	none
CCOC(=O)c1c(NC(=O)C(c2ccccc2)c2ccccc2)sc2c1C1CCN2CC1	CYP2C9 inhib 63
CCOC(=O)c1c(N)n(Cc2ccco2)c2nc3ccccc3nc12	PostGolgi ctrl 47
CC(=NCc1cccnc1)c1c(O)n(-c2ccccc2)c(=O)[nH]c1=O	CYP2C19 inhib 56.9
CCCc1nc2ccccc2c(=O)n1-c1ccccc1OC	none
CC(C)(C)C(O)C(Oc1ccc(Cl)cc1)n1cncn1 (configuration not stated)	PostGolgi ctrl 98, PostGolgi yeast 104, CYP2C9 inhib 58, CYP2C19 inhib 95
COC(=O)CC1=C(C(=O)OC)C2(C(=O)N(C)c3ccccc32)C(C#N)=C(N)O1 (configuration not stated)	none
CC(C)OC(=O)c1c(N)n(CC2CCCO2)c2nc3ccccc3nc12 (configuration not stated)	none
O=C1C2CCCN2C(c2cccs2)N1c1ccccn1 (configuration not stated)	none
CC12CNCC(C)(CNC1)C2O (configuration not stated)	none
O=C(CF)NC(Nc1cccc2cccnc12)C(Cl)(Cl)Cl (configuration not stated)	CYP2C19 inhib 89
CC(=O)Nc1ccccc1OP1(=O)COc2ccccc2OC1	none
CCCCCn1c(N)c(C(=O)NCCN2CCOCC2)c2nc3ccccc3nc21	none
Oc1c(Br)cc(Br)cc1CN1CCN(Cc2ccccc2)CC1	CYP2C19 inhib 74
COc1cc(C2NCc3ccccc3-n3cccc32)ccc1O (configuration not stated)	CYP2C9 inhib 66, CYP2C19 inhib 73
O=P(NS(=O)(=O)c1ccc(Br)cc1)(Oc1ccccc1)Oc1ccccc1	CYP2C9 inhib 98
COc1ccc(CCN(C)Cc2c(F)cccc2F)cc1OC	CYP2C19 inhib 80.4
OC(Cc1ccccc1)(c1ccccc1)C1CN2CCC1CC2 (configuration not stated)	none
CCOC(=O)C1CCN(/C=C2/C(=O)NC(=O)N(c3ccc(OCC)cc3)C2=O)CC1	none

Screening results: PubChem BioAssay, several laboratories
